# PubChem BioAssay (NCI)
# Compounds without any hit were thinned out: in the full panel of roughly 79,000, 15% have a hit. Values without a mark were called inactive. Calls of active or inactive are those of the source. Cut-off read from the data, not from the text of the source: active = growth inhibition above about 70%; inactive = the rest.
# Experiments:
# [1] = NCI Yeast Anticancer Drug Screen. Data for the rad50 strain (AID 155);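 note: 0% = growth of vehicle-only cultures of the same strain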; settings: S. cerevisiae rad50 strain growth inhibition; at 50.0 µM; stronger effect = higher value
# Summary of the method: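 Inhibition values express reduced yeast growth in compound-treated cultures relative to vehicle-treated controls.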
# [2] = NCI Yeast Anticancer Drug Screen. Data for the mec2-1 strain (AID 157); settings: S. cerevisiae mec2-1 strain, at 50.0 µM, stronger effect = higher value
# Summary of the method: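 Mutant yeast (mec2-1) grown with compound; growth inhibition relative to vehicle control reported.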
# [3] = NCI Yeast Anticancer Drug Screen. Data for the sgs1 mgt1 strain (AID 161);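 note: 0% = growth of cultures given vehicle only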; settings: S. cerevisiae sgs1 mgt1 strain, at 50.0 µM, stronger effect = higher value
# Summary of the method: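 Compounds are added to genetically altered yeast, and growth is compared with cultures given vehicle alone to give percent inhibition.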
# [4] = NCI Yeast Anticancer Drug Screen. Data for the cln2 rad14 strain (AID 165);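 note: 0% = growth equal to vehicle treated cultures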; settings: S. cerevisiae cln2 rad14 strain, at 50.0 µM, stronger effect = higher value
# Summary of the method: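 Readout is yeast growth inhibition versus vehicle-treated controls, using a strain with cln2 and rad14 alterations exposed to compound.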
# [5] = NCI Yeast Anticancer Drug Screen. Data for the bub3 strain (AID 167); settings: S. cerevisiae bub3 mutant strain, at 50.0 µM, stronger effect = higher value
# Summary of the method: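 Steps: expose the mutant yeast strain to compound; grow alongside vehicle-treated cultures; measure growth; express inhibition against the vehicle cultures.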
# [6] = NCI Yeast Anticancer Drug Screen. Data for the mlh1 rad18 strain (AID 175); settings: S. cerevisiae mlh1 rad18 strain growth inhibition; at 50.0 µM; stronger effect = higher value
# Summary of the method: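 Genetically defined yeast (DNA repair-deficient) exposed to compounds; growth inhibition determined relative to vehicle.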
Compound,growth inhibition [1],growth inhibition [2],growth inhibition [3],growth inhibition [4],growth inhibition [5],growth inhibition [6]
O=C(OCc1ccco1)c1ccc([N+](=O)[O-])cc1,-5.15%,-7.3%,-3.75%,-32.6%,-13.5%,-12.8%
CC12CCC3c4ccc(O)cc4C(=O)CC3C1CCC2O (stereo unspecified),-16.1%,7.6%,5.8%,-29.8%,-11.2%,-17.6%
C(=Nc1ccccc1)Nc1ccccc1,2.85%,15.1%,16.4%,25.9%,-15.4%,-12.8%
N#CNc1c2ccccc2nc2ccccc12,-12.1%,1.05%,-16.6%,2.85%,6.5%,-4.75%
O=C1c2ccccc2C(=O)N1CCSCCSCCN1C(=O)c2ccccc2C1=O,-3.1%,-13.7%,12.6%,14.6%,-7.15%,10.2%
CCC(=O)c1c2c(cc3ccccc13)CCCC2,11.7%,-10.7%,7.3%,3.85%,38.2%,34%
COc1ccc(NC(=O)COc2ccc(Cl)cc2Cl)cc1,22.9%,26.8%,31.4%,36%,33%,19.6%
Cc1ccc(C)c(NCc2ccccc2)c1,41.6%,20.1%,8.85%,-16.9%,36.9%,24.3%
NC(=S)c1ccccc1N=Cc1cccs1,26.8%,16.1%,14.2%,-7.7%,53.6%,41.5%
O=c1c(-c2ccccc2)c(O)on1/C=C1/C=CC=N1,-8.6%,-25.2%,3.5%,3.8%,7.2%,1.5%
CCCCC(=O)CCCC,3.55%,-14%,-5.1%,-3.3%,-4.95%,4.35%
Cn1cc(/C=C/C(=O)c2ccccc2[N+](=O)[O-])c2ccccc21,7.8%,12.9%,2.6%,18.1%,0.6%,2.85%
S=c1sc2c(Cl)ncnc2n1-c1ccccc1,1.55%,24.4%,13.2%,11.8%,9.7%,5.6%
O=C1c2ccccc2C(=O)c2c(NCCNC(=O)C3CCCN3)ccc(NCCNC(=O)C3CCCN3)c21 (stereo unspecified),-1.25%,-11.7%,21.8%,3.4%,-3.7%,-85.5%
Cn1c(Nc2ccccc2)c([N+](=O)[O-])c(=O)n(C)c1=O,-11.8%,-7.35%,-5%,-18.2%,-2.15%,-27.6%
CC1=CC(O)CC(C)(C)C1/C=C/C(C)=C/C=C/C(C)=C/C=C/C=C(C)/C=C/C=C(C)/C=C/C1=C(C)CC(O)CC1(C)C (stereo unspecified),14.4%,-15.4%,22.6%,16.4%,-30.9%,-37.1%
O=C(c1ccc(Cl)cc1)c1ccc(OCCSCCCCCCCCCCSCCOc2ccc(C(=O)c3ccc(Cl)cc3)cc2)cc1,-43.1%,-27.7%,-35.1%,-9.4%,-38.6%,-30.9%
COC(=O)C[C@H](C)[C@H](C)CC(=O)O,-17.6%,-19.9%,-1.6%,-7.3%,-0.45%,-12.9%

Compound,growth inhibition [1],growth inhibition [2],growth inhibition [3],growth inhibition [4],growth inhibition [5],growth inhibition [6]
COC(=O)c1ccccc1C1CN=NC12Cc1c(C)ccc(C)c1C2=O (stereo unspecified),9.5%,7%,16.9%,14.2%,3.55%,29.9%
Cn1cc(-c2ccc3c4ccccc4n(C)c3c2)c2ccccc21,-17.9%,-4.3%,-7.5%,-2.8%,-10.2%,2.15%
O=C(CNOCc1ccccc1)OCc1ccccc1,25.5%,16.1%,2.65%,-6.8%,3.45%,19.4%
Cc1cc(N(CCC#N)CCC#N)ccc1/C(N=Nc1ccccc1)=N\NC(=O)c1cc(Cl)ccc1O,18.8%,9.8%,2.7%,-3%,-17.4%,30.9%
O=C1OC(c2ccccc2)=N/C1=C\c1cccc(F)c1,-18.4%,-18.2%,-23.1%,-6.95%,-16.1%,6.25%
O=C(Nc1cccc(Cl)c1)Nc1ccc(Sc2ccc(Cl)cc2)o1,55.1%,7%,70.6% (active),29.9%,47.6%,69.8%
O=C(NNC(=O)c1ccc(Cl)c(Cl)c1)c1ccc(Cl)c(Cl)c1,-37.9%,-56.5%,-25.1%,6.15%,-16.4%,-33.1%
O=C(O)c1ccccc1C(=O)CC(O)(C(F)(F)F)C(F)(F)F,-20.6%,9.9%,-1.5%,-31.3%,-10.9%,-20.9%
Nc1ncnc(N)c1NC(=O)c1cccc(F)c1,0.15%,-1.3%,-3.7%,-39.2%,-8.35%,1.5%
Nc1ncnc2c1ncn2-c1ccccc1,4.05%,2.95%,-2.05%,9.7%,9.85%,-17.4%
COc1ccc(C(=O)Nc2ccn(CCOC(=O)c3ccc(OC)cc3)c(=O)n2)cc1,-25.9%,16.9%,-3.1%,-4%,2.8%,-3.55%
CCN(CC)CCOC(=O)c1ccc(N=Nc2ccc(O)cc2O)cc1,-12.8%,-2.7%,-1.3%,-21.7%,-24.5%,-17.1%
Nc1ncnc2c1N=C(c1ccccc1)CC(c1ccccc1)N2 (stereo unspecified),-8.75%,-5.15%,-4.15%,3.15%,-35.4%,2.6%
Cc1cc(=O)n(-c2cncc(Br)c2)[nH]1,1.5%,2.05%,1.5%,-17.5%,12.4%,7.75%
COc1ccc(C(=O)Sc2c(-c3ccccc3)c(=O)n(-c3ccccc3)c(=S)n2-c2ccccc2)cc1,0.75%,-4.9%,2.45%,1.7%,0.6%,10.1%
C/C=C(/C)C(C#N)(CCC)C(=O)OCC (stereo unspecified),5.9%,-12.4%,-8.7%,3%,-9.85%,11.3%
CCCCSc1nc2ccc(N=Cc3ccccc3O)cc2s1,-19.6%,-11.2%,-4.45%,-17.7%,-5.75%,-22.4%
CC(O)CC1CC(=O)CCC1=O (stereo unspecified),0.35%,-18.1%,-10.7%,-29.2%,-5.85%,8.3%
